# Values without a mark were called inactive. How the calls were made is not given here.
# Biological target: Pantothenate synthetase (Mycobacterium tuberculosis (strain ATCC 25618 / H37Rv)) (UniProt P9WIL5)
# Experiment: Coupled enzyme confirmation of inhibitors against recombinant Mtb PanC (AID 375);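 further: 0% = full reaction with vehicle and 100% = no enzyme background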
# Settings: coupled enzyme assay; at 10 µM, stronger effect = higher value
# Chain of Pantothenate synthetase (Mycobacterium tuberculosis (strain ATCC 25618 / H37Rv)) (P9WIL5 whole entry, looked up): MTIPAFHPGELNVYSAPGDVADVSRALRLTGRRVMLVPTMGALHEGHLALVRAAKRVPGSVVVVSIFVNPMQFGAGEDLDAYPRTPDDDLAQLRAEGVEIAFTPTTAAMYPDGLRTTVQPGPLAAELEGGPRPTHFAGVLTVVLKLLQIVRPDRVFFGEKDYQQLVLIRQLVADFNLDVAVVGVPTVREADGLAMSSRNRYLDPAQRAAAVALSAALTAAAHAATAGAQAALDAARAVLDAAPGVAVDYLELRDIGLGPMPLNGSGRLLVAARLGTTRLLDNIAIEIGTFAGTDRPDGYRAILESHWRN
row,SMILES,inhibition [%]
1,CCNC(=O)Cn1cnc2c1c(=O)n(C)c(=O)n2C,0
2,CC(C)OC(=O)c1ccc(NC(=O)C2C3CC4OC(=O)C2C4C3)cc1 (configuration not stated),7
3,COc1ccc2nc(NC(=O)C(NS(=O)(=O)c3cccs3)C(C)C)sc2c1 (configuration not stated),0
4,Cc1oc(-c2ccccc2F)nc1CS(=O)(=O)CC(=O)N1CCN(Cc2ccccc2)CC1,0
5,COC(=O)c1cc(NC(=O)C2CC=CCC2C(=O)O)cc(C(=O)OC)c1 (configuration not stated),3
6,O=C(CCCN1C(=O)c2ccccc2C1=O)NCc1cccnc1,3
7,O=C(OCCN(CCOC(=O)c1ccncc1)S(=O)(=O)c1cccs1)c1ccncc1,0

# Reference: PubChem BioAssay
